This is a sample that favours compounds with a hit; in the whole collection about 2.6% have one here.
LT uptake inh: qHTS Assay for Anthrax Lethal Toxin Internalization; Cells, anthrax lethal toxin internalization, FRET ratio (460/530); Potency, µM (highest dose often 40 µM), inactives show at the top dose activity change, negative = inhibition, hits mostly inhibitors; actives 0.67% (n = 70,000); further: on the % scale 0 is the no-effect control and ±100 the full control effect; nearly all actives have a fitted effect of over 50% in size
AmpC inh no det: Promiscuous and Specific Inhibitors of AmpC Beta-Lactamase (assay without detergent) | P00811 | AmpC nitrocefin hydrolysis, absorbance 480 nm, no detergent | Potency, µM (doses to about 28.7 µM), inactives show at the top dose activity change, negative = inhibition | actives 1.8% (n = 71,000); further: % of control where 0% means no effect
Target sequence (P00811 whole entry, looked up): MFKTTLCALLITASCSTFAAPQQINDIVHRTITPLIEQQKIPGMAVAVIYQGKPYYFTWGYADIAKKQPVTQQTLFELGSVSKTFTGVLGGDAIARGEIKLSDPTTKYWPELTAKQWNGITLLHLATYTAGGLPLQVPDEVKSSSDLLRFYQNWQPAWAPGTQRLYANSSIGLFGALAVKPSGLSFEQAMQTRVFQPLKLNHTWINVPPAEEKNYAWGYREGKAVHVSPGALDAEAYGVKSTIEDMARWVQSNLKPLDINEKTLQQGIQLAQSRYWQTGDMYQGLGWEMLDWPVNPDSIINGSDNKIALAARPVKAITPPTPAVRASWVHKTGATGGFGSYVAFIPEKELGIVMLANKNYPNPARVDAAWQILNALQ
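AmpC in 20 mM phosphate buffer pH 7.0 was preincubated 15 min at room temperature with compounds. Nitrocefin (800 uM stock) was then added and hydrolysis followed at 480 nm every 20 s for 4 min.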
SmPrx2 inh: Schistosoma Mansoni Peroxiredoxins (Prx2). Schistosoma mansoni peroxiredoxin 2 (Prx2). S. mansoni Prx2 activity coupled to TGR/GSH (TGR is thioredoxin glutathione reductase), NADPH fluorescence loss, qHTS. Potency, µM. actives 0.07% (n = 65,000). AID 448, 2006
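Enzyme mix: 100 uM NADPH, 25 nM TGR, 700 uM GSH, 50 nM Prx2 in 100 mM phosphate pH 7.4, 10 mM EDTA, 0.01% Tween-20. 15 min RT with compound; NADPH/GSH added, H2O2 starts reaction; NADPH fluorescence read 8 min.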
AmpC det inh: Promiscuous and Specific Inhibitors of AmpC Beta-Lactamase (assay with detergent); P00811; purified AmpC, nitrocefin hydrolysis with detergent; Potency, µM (series often up to 28.7 µM), inactives show at the highest dose activity change, negative = inhibition; actives 0.09% (n = 71,000); AID 584, 2007; active means well fitted curve in the direction sought with a large enough effect; inconclusive means small, poorly fitted or top-dose-only effect; further: on the % scale 0 is the no-effect control and ±100 the full control effect
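E. coli AmpC (5.3 nM) in 20 mM phosphate pH 7.0 with 0.01% Triton X-100, preincubated 15 min RT with compound; nitrocefin (2 uL of 800 uM stock) hydrolysis followed by 480 nm absorbance every 20 s over 4 min.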
Active calls of the source: *; ? = inconclusive; · = not tested or not shown; + = active, no number; ! = a repeat was not active; [ ] = dose if it differs, or a comment. Unless noted, the call rests on the fitted dose curve. Potency means the concentration at half of the fitted maximal effect.

SMILES	LT uptake inh	AmpC inh no det	SmPrx2 inh	AmpC det inh
Cn1c(=O)n(CC(=O)Nc2ccc(F)cc2)c2ccccc21	-8.3%	2.5%	>57	-5.6%
Cn1c(=O)c(-c2cc(F)cc(F)c2)nc2cnc(Oc3ccccc3)nc21	-2.3%	4.7%	>57	1.4%
CC(=O)Nc1cccc(NC(=O)CSc2ncc(-c3ccc(Cl)cc3)n2Cc2ccco2)c1	12.6µM*	64.4%	>57	-5.1%
Cc1nnc(SCC(=O)Nc2nsc(-c3ccccc3)n2)s1	·	-11.5%	>57	-3.6%
CCCC[C@@H]1C[C@H]1C(NC(=O)c1ccco1)c1ccccc1C(F)(F)F (stereo not given in full)	?	-17.9%	>57	-3.5%
COC(=O)c1ccccc1NC(=O)Nc1nnc(N2CCCCC2C)s1 (stereo not given)	1.26µM*	3.98µM*[single pt active]	>57	11.6%
CC(C)CCNC(=O)Cn1c(NCCC(C)C)nc2c1c(=O)n(C)c(=O)n2C	-2.0%	2.51µM*[single pt active]	>57	14.3%
COc1cccc(CNc2nc3ccccc3n2CCN2CCCCC2)c1	2.2%	50.5%	>57	-3.1%
COc1ccc(OC)c(CCNC(=O)CC2Oc3ccccc3NC2=O)c1 (stereo not given)	-6.9%	14.5%	>57	10.4%
COc1cccc(-n2c(Cc3cc(=O)[nH]c(=O)[nH]3)nnc2SCC(=O)NC2CCCCC2)c1	0.9%	?	>57	15.8%
O=C1CCc2cc(S(=O)(=O)NC(Cc3ccccc3)C(=O)NC3CCCCC3)ccc2N1 (stereo not given)	16.1%	3.98µM*[single pt active]	>57	11.5%
O=C(O)C(=Cc1ccc(-c2ccccc2)cc1)C(=O)O	-2.5%[8 µM]	4.7%[5.75 µM]	>57	-1.7%[5.75 µM]
Cc1nonc1NC(=O)CSc1nc(C2CCCCC2)nc2ccccc12	?	-12.9%	>57	-2.2%
C[C@@H]1/C=C\CC(=O)OC[C@H]2O[C@@H](C=C[C@@H]2O)[C@H](C)/C=C\CC(=O)OC1	-3.5%[8 µM]	·	·	·
C[C@@]12CC[C@H]3[C@@H](CCC4=CC(=O)CC[C@]43C)[C@H]1CCC2=O	-6.8%	16.9%	>57	-3.2%
Cc1cc(N2CCCN(C)CC2)nc2cc(Cl)ccc12	10µM*	37.1%	·	5.8%
CC1CCCCN1CCNC(=O)c1cc2c(=O)n(C)c3ccccc3c2n1C (stereo not given)	2.51µM*	37.7%	>57	9.8%
COc1cccc(C2CC(=O)N3CN(c4ccccc4F)CSC3=C2C#N)c1 (stereo not given)	?	3.98µM*[single pt active]	>57	8.1%
Cn1c(C(=O)NCCN2CCN(c3ccccc3F)CC2)cc2c(=O)n(C)c3ccccc3c21	-5.9%	3.98µM*[single pt active]	>57	16.4%
Cc1ccc(S(=O)(=O)C2(C(=O)NCc3ccc4c(c3)OCO4)CC2)cc1	0.7%	3.98µM*[single pt active]	>57	11.2%
Cc1cc(C(=O)CSc2nc3ccccc3[nH]2)c(C)n1C	-8.0%	-1.9%	>57	-3.1%
COCCCNC(=O)c1ccc(Cn2c(=O)[nH]c3ccccc3c2=O)cc1	?	3.98µM*[single pt active]	>57	14.3%
CCOc1c(C(N)=O)c(-c2ccccc2)c2c(=O)[nH]c3ccccc3n12	?	12.6µM*	>57	0.9%
O=C(O)c1c(-c2c3ccc(=O)cc-3oc3cc(O)ccc23)cc2ccccc2c1-c1ccccc1	-0.6%[8 µM]	6.4%[5.75 µM]	>57	-3.5%[5.75 µM]
O=C(c1ccccc1)N1CCN(Cc2ccccc2Br)CC1	2.8%	38.1%	>57	-5.0%
SMILES	LT uptake inh	AmpC inh no det	SmPrx2 inh	AmpC det inh
CN(Cc1ccccc1)C(=O)CCS(=O)(=O)c1ccc2c(c1)n(C)c(=O)c(=O)n2C	?	3.98µM*[single pt active]	>57	13.7%
Cc1cc(N2CCN(S(=O)(=O)c3ccc(Cl)cc3)CC2)c2ccccc2n1	10µM*	122.6%	·	-4.2%
Cc1nc(NCc2ccccc2)c2nc(-c3ccccc3)n(CCCN(C)C)c2n1	?	84.7%	·	17.4%
O=c1c(O)c(-c2ccc(O)c(O)c2)oc2cc(O)ccc12	-12.2%	12.6µM*!	>57	-2.5%
COC(=O)C/C=C\[C@@H](C)[C@@H](/C=N\OC[C@@H](O)COCc1ccco1)OC	-11.1%[8 µM]	·	·	·
c1ccc2sc(C3(N4CCCCC4)CCCCC3)cc2c1	25.1µM*	26.7%	>57	-2.8%
Cc1nc(Nc2ccccc2)c2nc(-c3ccccc3)n(CCCN3CCCCC3C)c2n1 (stereo not given)	?	84.4%	·	10.2%
Cc1ccc(C)c2[nH]c(=O)c(CN(CCN3CCCC3)C(=O)Nc3cccc(Cl)c3)cc12	7.94µM*	98.5%	>57	-2.6%
COc1ccc(OC)c(C2CC(=O)N3CN(c4ccccc4F)CSC3=C2C#N)c1 (stereo not given)	-7.0%	3.98µM*[single pt active]	>57	11.6%
Cc1ccccc1-c1cncnc1NCc1cccnc1	-12.3%	4.7%	?	6.5%
CC1(C)C(=O)NC2=C1C(=O)C(=O)c1ccccc12	?	0.6%	>57	-4.2%
O=C(CSc1nnc(-c2ccc(Cl)cc2)n1Cc1ccco1)Nc1ccc2c(c1)OCCO2	?	+[single pt active]	>57	-5.9%
CN1C[C@@H](CS(=O)(=O)N(C)C)C[C@H]2c3cccc4c3c(cn4C)C[C@@H]21	3.0%	37.0%	>57	-1.3%
CCOc1ccc(N(CC(=O)Nc2ccc(C)cc2)S(=O)(=O)c2c(C)noc2C)cc1	?	3.0%	>57	6.9%
O=C(CSc1nnnn1-c1ccccc1)Nc1nsc(-c2ccc(Cl)cc2)n1	-13.6%	10µM*[single pt active]	>57	0.0%
CC1=C(C(=O)N(C)C)C(c2ccc(Cl)c(Cl)c2)NC(=O)N1 (stereo not given)	?	7.6%	>57	-4.5%
O=C(Nc1ccc2c(c1)OCO2)c1cc2ncc(Br)cn2n1	3.3%	15.8µM*[single pt active]	>57	25.0%
O=C(NC1CCCc2ccccc21)C1CCC(CNc2c(N3CCOCC3)c(=O)c2=O)CC1 (stereo not given)	?	3.16µM*[single pt active]	>57	10.3%
CCC(C)NC(=O)C1c2ccccc2C(=O)N1Cc1ccccc1OC (stereo not given)	9.3%	4.0%	>57	-3.1%
O=NN(Cc1ccc(Cl)cc1)[C@@H](C(=O)O)c1ccccc1	-8.8%[8 µM]	-3.7%[5.75 µM]	>57	-4.5%[5.75 µM]
Nc1nc(N)c2nc(CNc3ccc(C(=O)N[C@H](CCC(=O)O)C(=O)O)cc3)cnc2n1	?	6.0%	>57	-1.5%
O=C(Cn1c(=O)oc2cc(S(=O)(=O)N3CCCCCC3)ccc21)NC1CCCCC1	-15.6%	3.98µM*[single pt active]	>57	11.2%
Cn1c(C(=O)N2CCN(c3ncccn3)CC2)cc2c(=O)n(C)c3ccccc3c21	-3.9%	26.6%	>57	16.0%
COc1ccc(S(=O)(=O)N2CCN(C)CC2)c2ccccc12	18.9%	3.98µM*[single pt active]	>57	11.3%
Cc1nc2ccc(S(=O)(=O)NC(C(=O)N3CCC(C)CC3)C(C)C)cc2s1 (stereo not given)	-10.8%	3.98µM*[single pt active]	>57	23.1%

Screening data: PubChem BioAssay, National Center for Advancing Translational Sciences (NCATS)
